Sa ugtP lethal: compounds lethal to S. aureus RN4220 ugtP deletion mutant; growth inhibition, % (concentration not given with the values); OD600 growth, 16 h; hit rate 0.54% among 330,000; in the data active = growth inhibition above about 68%;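 also: plate controls were untreated wells for no effect and antibiotic for full effect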
Sa RN4220 lethal: kills Staphylococcus aureus RN4220; hit rate 0.33% among 330,000; S. aureus RN4220 growth, OD600, 16 h; inhibition, % (test concentration not listed); in the data active = inhibition above about 85%;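 also: plate controls were untreated cells for no effect and reference antibiotic for full effect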
BJeLR lethal: BJeLR cell viability loss | BJeLR (HRASV12) viability, CellTiter-Glo ATP luminescence, 48 h | inhibition, % (concentration not given with the values) | hit rate 0.17% among 300,000 | AID 1554; in the data active = inhibition above about 50%
The depositor's hits bear a star. In the library only some 0.65% were active in any assay of this set; here they are far more common.

`CSc1nc2c(cc1C#N)CCCCC2` gave Sa ugtP lethal 4.2, Sa RN4220 lethal 8.3 and BJeLR lethal 14.5.
`CC(C)CC(=O)Nc1cccc(NC(=O)c2ccccc2Cl)c1` gave Sa ugtP lethal 1.8, Sa RN4220 lethal -2.3 and BJeLR lethal -4.7.
Screening O=C(NCCCSc1ccccc1)c1cc(Br)ccc1O returned Sa ugtP lethal 81.3, Sa RN4220 lethal 83.0* and BJeLR lethal -5.9.
CCN(CC)CCOc1ccccc1OC was read as Sa ugtP lethal 3.7, Sa RN4220 lethal -1.0 and BJeLR lethal -1.2.
Screening Cc1cc2c(cc1S(=O)(=O)N1CCN(c3ccccc3F)CC1)OCC(=O)N2 returned Sa ugtP lethal -8.7, Sa RN4220 lethal -2.2 and BJeLR lethal 8.2.
`CCCCOc1ccc(C(=O)N/C(=C/C=C/c2ccccc2)C(=O)NCCO)cc1` gave Sa ugtP lethal 0.5, Sa RN4220 lethal 3.1 and BJeLR lethal 0.2.
O=C(N/N=C/c1ccc([N+](=O)[O-])o1)c1ccc(NS(=O)(=O)c2cccs2)cc1 was read as BJeLR lethal 11.8.
Screening Cc1ccccc1C1CC(c2ccccc2)Nc2ncnn21 (stereo not given) returned Sa ugtP lethal 0.9, Sa RN4220 lethal -1.6 and BJeLR lethal -4.1.
Screening CCCC(=O)Nc1c(-c2ccccc2)c(=O)c(C)nn1-c1ccc(Cl)cc1 returned BJeLR lethal 0.2.
For CCS(=O)(=O)c1ccc(C(=O)Nc2cccc(Cl)c2)c(Cl)c1Cl the results were Sa ugtP lethal -7.4, Sa RN4220 lethal 4.6 and BJeLR lethal -0.3.
`CCCCN(CC)S(=O)(=O)c1ccc(C(=O)Nc2nnc(-c3cccs3)o2)cc1` gave Sa ugtP lethal 94.7*, Sa RN4220 lethal 92.9* and BJeLR lethal 2.6.
O=C(CCCN1C(=O)c2cccc3cccc(c23)C1=O)NCc1cccnc1 was read as Sa ugtP lethal 4.7, Sa RN4220 lethal 8.6 and BJeLR lethal -13.7.
`COc1ccc(-c2[nH]ncc2CN2C[C@@H]3CCC[C@H]2C3)c(F)c1` gave Sa ugtP lethal 2.0, Sa RN4220 lethal 1.4 and BJeLR lethal -8.0.
For O=C(CN1c2ccccc2Sc2ccccc21)NNC(=O)Nc1ccc(Cl)cc1 the results were Sa ugtP lethal 67.6, Sa RN4220 lethal 59.7 and BJeLR lethal -0.8.
O=C(c1ccccc1)N1CCN(Cc2cccc(Oc3ccccc3)c2)CC1 was read as Sa ugtP lethal 5.7, Sa RN4220 lethal 2.8 and BJeLR lethal -2.7.
Screening N#CCc1nc2ccccc2c(=O)[nH]1 returned Sa ugtP lethal -6.3, Sa RN4220 lethal -1.2 and BJeLR lethal -3.6.
For O=C(O)/C=C/c1ccc([N+](=O)[O-])o1 the results were Sa ugtP lethal 27.5, Sa RN4220 lethal 2.7 and BJeLR lethal 0.9.
Screening CN1CCN(c2ccc(S(C)(=O)=O)cc2[N+](=O)[O-])CC1 returned Sa ugtP lethal 1.4, Sa RN4220 lethal 1.6 and BJeLR lethal 4.3.
CN(C)N=Cc1cc([N+](=O)[O-])ccc1O was read as Sa ugtP lethal 55.0 and Sa RN4220 lethal 71.0.
O=C(CCN1CCN(Cc2ccccc2)CC1)NNC(=O)c1cc2ccccc2o1 was read as Sa ugtP lethal -2.3 and Sa RN4220 lethal 4.0.
For CC1(C)S[C@@H]2[C@H](NC(=O)Cc3ccccc3)C(=O)N2[C@H]1C(=O)O the results were Sa ugtP lethal 100.2*, Sa RN4220 lethal 99.6* and BJeLR lethal -5.1.
Screening CC1(C)S[C@@H]2[C@H](NC(=O)C(NC(=O)N3CCNC3=O)c3ccccc3)C(=O)N2[C@H]1C(=O)O (stereo not given in full) returned Sa ugtP lethal 100.4*, Sa RN4220 lethal 100.5* and BJeLR lethal -9.6.
`CN(c1ccccc1)S(=O)(=O)c1ccc(C(=O)Nc2nnc(-c3ccc(F)cc3)o2)cc1` gave Sa ugtP lethal 99.9*, Sa RN4220 lethal 99.6* and BJeLR lethal -5.0.
`CCOc1ccc(CCNC(=O)c2ccc(CS(=O)Cc3cccc(Cl)c3)o2)cc1` (stereo not given) gave Sa ugtP lethal 96.3*, Sa RN4220 lethal -6.3 and BJeLR lethal 7.0.
For Cc1nc(-c2cccc(NC(=O)C(C)Oc3ccccc3)c2)cs1 (stereo not given) the results were Sa ugtP lethal 99.9*, Sa RN4220 lethal 98.7* and BJeLR lethal -4.7.
`CN(Cc1ccccc1F)C(=O)c1ccc(Oc2ccccc2)cc1` gave Sa ugtP lethal 91.3*, Sa RN4220 lethal 78.3 and BJeLR lethal -0.7.
CN(C)S(=O)(=O)c1ccc(NC(=O)c2cc(-c3cccs3)nc3ccccc23)cc1 was read as Sa ugtP lethal 6.3, Sa RN4220 lethal 2.8 and BJeLR lethal 0.8.
`CCOc1cc(/C=N/NC(=O)CN2CCCCC2)ccc1OCc1ccc(Cl)cc1` gave BJeLR lethal -13.2.
Screening CCOC(=S)SCC(=O)Nc1nc(-c2ccccc2)cs1 returned Sa ugtP lethal 38.3, Sa RN4220 lethal -5.5 and BJeLR lethal 2.1.
Cc1cccc(N2CCN(C(=O)c3ccc4ncsc4c3)CC2)c1C was read as Sa ugtP lethal -5.8 and Sa RN4220 lethal -3.2.
CCOCCCNC(=O)c1cc2c(s1)-c1ccccc1SC2 was read as Sa ugtP lethal 0.1, Sa RN4220 lethal 3.3 and BJeLR lethal 5.4.
Screening CC(=O)N(Cc1c(C)nn(-c2ccccc2)c1Cl)c1ccc(Cl)cc1 returned Sa ugtP lethal -0.7, Sa RN4220 lethal 2.1 and BJeLR lethal -2.5.
CCN1/C(=C/C=C/c2sc3ccccc3[n+]2CC)Sc2ccccc21 was read as BJeLR lethal 68.8*.
For COc1ccc(C(C(=O)NC2CCCCC2)N(C(=O)CCl)c2cccc(Cl)c2)cc1 (stereo not given) the results were Sa ugtP lethal 9.8, Sa RN4220 lethal 25.3 and BJeLR lethal 119.0*.
O=C(O)c1ccccc1C(=O)N1CCN(c2cccc(Cl)c2)CC1 was read as Sa ugtP lethal 6.2, Sa RN4220 lethal -7.3 and BJeLR lethal -4.5.
`O=C1N(c2ccccc2)C[C@@H]2C[C@@H](c3cc4ccccc4o3)N3CCC[C@@]123` gave Sa ugtP lethal 18.8, Sa RN4220 lethal -5.5 and BJeLR lethal 51.1*.
For CC(=O)OCC1=C(C(=O)OC(C)(C)C)N2C(=O)[C@@H](NC(=O)Cc3ccccc3)[C@H]2SC1 the results were Sa ugtP lethal 93.6* and Sa RN4220 lethal 95.7*.
For CC[n+]1c(/C=C(/C)SC)sc2ccccc21 the results were BJeLR lethal 3.8.
CN1CCN(c2ccc([N+](=O)[O-])c3no[n+]([O-])c23)CC1 was read as Sa ugtP lethal 98.1*, Sa RN4220 lethal 55.9 and BJeLR lethal 71.5*.
`CCn1cc(C(=O)O)c(=O)c2cc(F)c(N3CCN(C(=S)NC(=O)c4ccccc4Br)CC3)cc21` gave Sa ugtP lethal 98.9*, Sa RN4220 lethal 97.7* and BJeLR lethal 10.1.
For CC1CCCCC12NC(=O)N(CC(=O)NCc1ccccc1Cl)C2=O (stereo not given) the results were Sa ugtP lethal 3.7 and Sa RN4220 lethal 1.2.
Screening CSc1nc(SCCN(C)C)c2c3c(sc2n1)COC(C)(C)C3 returned Sa ugtP lethal -0.1, Sa RN4220 lethal -4.5 and BJeLR lethal -4.7.
`O/N=C/c1ccccc1OCc1ccccc1F` gave BJeLR lethal -4.1.

Bioassay records as filed in PubChem BioAssay.
